In experiment [1] the test system is CRL-7250. Put plainly: Cytotoxic Profiling of Annotated Libraries Using Quantitative High-Throughput Screening (AID 1296008). For max response: % is set by controls: 0 for no effect and ±100 for the full control effect. Note: nearly all actives have a fitted effect of over 60% in size. As to conditions: Five cell lines viability, CellTiter-Glo ATP luminescence, 48-72 h; max response: stronger effect = lower value. The method, boiled down:
(§1)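 Compounds were pin-transferred onto cells and incubated 48 or 72 hr at 37 degree Celsius, 95% humidity. CellTiter-Glo was added, plates sat 10 min at room temperature, then ATP-coupled luminescence was imaged as the viability read-out.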

The test system of experiment [2] is HEK293. Described as above. As to conditions: Five cell lines viability, CellTiter-Glo ATP luminescence, 48-72 h; max response: stronger effect = lower value. The method, boiled down: as §1
The test system of experiment [3] is MCC-26. The experiment in a line: qHTS assay to identify novel small-molecules to repurpose for Merkel cell carcinoma treatment (AID 1296009). Note: nearly all actives have a fitted effect of over 60% in size. To be noted: MCC and control cell lines, CellTiter-Glo viability, 72 h; series mostly up to 46 µM. The method, boiled down:
(§2)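 qHTS format: cells treated with library compounds in DMSO across 8 (NPC) or 11 (MIPE) concentrations. Readout after 72 hr at 37 degree celsius was CellTiter-Glo luminescence.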

For experiment [4], the system named is MKL-1. The experiment is described as above. To be noted: MCC and control cell lines, CellTiter-Glo viability, 72 h; series mostly up to 46 µM. The method, boiled down: as §2
The test system of experiment [5] is MKL-2. The experiment is described as above. As to conditions: MCC and control cell lines, CellTiter-Glo viability, 72 h; series mostly up to 46 µM. The method, boiled down:
as §2

The subject of experiment [6] is UISO. The description is as above. As to conditions: MCC and control cell lines, CellTiter-Glo viability, 72 h; series mostly up to 46 µM. The method, boiled down: as §2
The test system of experiment [7] is C33A. The experiment in a line: Primary qHTS to identify gynecologic anti-cancer compounds using libraries of approved drugs and bioactive compounds (AID 1345084). Note: nearly all actives have a fitted effect of over 55% in size. To be noted: Gynecologic cancer cell panel viability, ATPlite luminescence, 48 h; series mostly up to 57.5 µM. The method, boiled down: (§3)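 Five-point cytotoxicity, 48 h drug exposure at 37 C, 5% CO2, on cells seeded 16 h beforehand. ATP content read by ATPlite luminescence.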

The test system of experiment [8] is CAOV3. Described as above. To be noted: Gynecologic cancer cell panel viability, ATPlite luminescence, 48 h; series mostly up to 57.5 µM. The method, boiled down: as §3
Experiment [9] deals with CASKI. The experiment is described as above. As to conditions: Gynecologic cancer cell panel viability, ATPlite luminescence, 48 h; series mostly up to 57.5 µM. The method, boiled down: as §3
The subject of experiment [10] is Es-2. Described as above. As to conditions: Gynecologic cancer cell panel viability, ATPlite luminescence, 48 h; series mostly up to 57.5 µM. The method, boiled down: as §3
For experiment [11], the system named is KB-3-1. The experiment in a line: Cytotoxic Profiling of Annotated Libraries Using Quantitative High-Throughput Screening (AID 1296008). For max response: % is set by controls: 0 for no effect and ±100 for the full control effect. Note: nearly all actives have a fitted effect of over 60% in size. To be noted: Five cell lines viability, CellTiter-Glo ATP luminescence, 48-72 h; max response: stronger effect = lower value. The method, boiled down: as §1
Experiment [12] concerns NIH3T3. The experiment is described as above. As to conditions: Five cell lines viability, CellTiter-Glo ATP luminescence, 48-72 h; max response: stronger effect = lower value. The method, boiled down:
as §1

In experiment [13] the test system is MCC-13. The experiment in a line: qHTS assay to identify novel small-molecules to repurpose for Merkel cell carcinoma treatment (AID 1296009). Note: nearly all actives have a fitted effect of over 60% in size. To be noted: MCC and control cell lines, CellTiter-Glo viability, 72 h; series mostly up to 46 µM. The method, boiled down: as §2
Experiment [14] relates to WaGa. The experiment is described as above. As to conditions: MCC and control cell lines, CellTiter-Glo viability, 72 h; series mostly up to 46 µM. The method, boiled down:
as §2

Experiment [15] deals with W2. The experiment in a line: qHTS profiling for inhibitors of Plasmodium falciparum proliferation (AID 504749). Note: nearly all actives have a fitted effect of over 60% in size. As to conditions: P. falciparum in erythrocytes, SYBR Green DNA, 72 h; series mostly up to 28.7 µM. The method, boiled down: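 Parasite proliferation within erythrocytes, 72 h exposure. Endpoint: SYBR Green I fluorescence after overnight lysis at room temperature. Controls: 0.29 uM artemisinin, DMSO.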

Experiment [16] relates to HeLa. The experiment in a line: Primary qHTS to identify gynecologic anti-cancer compounds using libraries of approved drugs and bioactive compounds (AID 1345084). Note: nearly all actives have a fitted effect of over 55% in size. To be noted: Gynecologic cancer cell panel viability, ATPlite luminescence, 48 h; series mostly up to 57.5 µM. The method, boiled down:
as §3

The test system of experiment [17] is HaCat. The experiment in a line: Cytotoxic Profiling of Annotated Libraries Using Quantitative High-Throughput Screening (AID 1296008). For max response: % is set by controls: 0 for no effect and ±100 for the full control effect. Note: nearly all actives have a fitted effect of over 60% in size. To be noted: Five cell lines viability, CellTiter-Glo ATP luminescence, 48-72 h; max response: stronger effect = lower value. The method, boiled down: as §1

Where “and” joins values, the source holds several entries; their conditions need not be identical. Equal entries are not always repeated. Results filed as inconclusive are left out. Some structures have more than one record in an assay (separate samples or runs), and their calls can disagree. Calls of active or inactive are those of the source. Calls come from the whole dose curve; as a rule, active = well fitted curve in the direction sought with a large enough effect; inconclusive = small, poorly fitted or top-dose-only effect, or another doubt; inactive = no such curve, though single readings can be large; an effect the other way counts as inactive or inconclusive.
Potency is the fitted concentration of half-maximal effect.

Consider `COc1cc2nc(N3CCCN(C)CC3)nc(NC3CCN(Cc4ccccc4)CC3)c2cc1OC`, for which the Potency is 9.35 µM (active) in [1]; 6.62 µM (active) in experiment [2]; 23.5 µM (active) in experiment [3]; 2.96 µM (active) in experiment [4]; 1.32 µM (active) in experiment [5]; 14.8 µM (active) in experiment [6].

For `CO[C@@]12[C@H](COC(N)=O)C3=C(C(=O)C(C)=C(N)C3=O)N1C[C@@H]1N[C@@H]12`, in [7], the Potency entry is “inactive”. Further, the Potency is 3.55 µM (active) in experiment [8], 8.91 µM (active) in [9] and 4.47 µM (active) in [10].

`Oc1c(Cl)cc(Cl)c2cccnc12`: the max response in [11] is -16.3% (inactive). Besides, the Potency is 23.7 µM (active) in experiment [12]; 5.31 µM (active) in experiment [4]; 3.76 µM (active) in [5]; 13.3 µM (active) in [6]; 11.9 µM (active) in [14]; 20 µM (active) in experiment [10]. Besides, the Potency result in experiment [13], in experiment [3] and in experiment [9] was “inactive” each time.

For `CC(C)(C#N)c1cc(Cn2cncn2)cc(C(C)(C)C#N)c1`, the Potency entry in experiment [15], in experiment [13], in [4], in experiment [5], in [6] and in experiment [14] was “inactive” each time. The Potency result in experiment [7], in [8], in experiment [9] and in experiment [10] was “inactive” in each case.

As for `NC(N)=NC(N)=NCCc1ccccc1`, the Potency entry in [15], in experiment [8] and in [16] was “inactive” in each case.

As for `CNC(=O)c1cc(Oc2ccc(NC(=O)Nc3ccc(Cl)c(C(F)(F)F)c3)cc2)ccn1`, the Potency in experiment [15] was 15.1 µM (active); in [2], 7.43 µM (active) and 5.8 µM (active); in experiment [11], 14.8 µM (active) and 6.51 µM (active); in experiment [12] it was 23.5 µM (active); in experiment [14], 23.7 µM (active). Further, in experiment [17], the max response was -11.7% (inactive) and -12.9% (inactive). Also, the Potency entry in [13], in experiment [8], in [9] and in [10] was “inactive” in each case.

Consider `OCc1ccc(-c2nn(Cc3ccccc3)c3ccccc23)o1`, for which the Potency is 14.8 µM (active) in [2], 18.7 µM (active) in experiment [5] and 11.8 µM (active) in experiment [6]. In addition, the outcome in [11] was inactive. The Potency entry in experiment [13] and in experiment [3] was “inactive” each time.

As for `CCCc1nc(C)c2c(=O)[nH]c(-c3cc(S(=O)(=O)N4CCN(CC)CC4)ccc3OCC)nn12`, the Potency entry in [7], in [8], in experiment [9], in experiment [10] and in experiment [16] was “inactive” in each case.

For `Cc1onc(-c2ccccc2Cl)c1C(=O)N[C@@H]1C(=O)N2[C@@H]1SC(C)(C)[C@@H]2C(=O)O`, the Potency entry in experiment [7], in experiment [8], in experiment [9], in [10] and in experiment [16] was “inactive” throughout.

With `Cc1nnc(NS(=O)(=O)c2ccc(N)cc2)s1`, the Potency entry in experiment [15], in [7], in experiment [8], in experiment [9] and in experiment [10] was “inactive” each time.

On to `CCCCc1oc2ccc(NS(C)(=O)=O)cc2c1C(=O)c1ccc(OCCCN(CCCC)CCCC)cc1`, for which the Potency in experiment [17] is 23.7 µM (active); in [11], 23.1 µM (active); in experiment [12] it was 9.44 µM (active); in [5], 13.2 µM (active) and 4.73 µM (active). In addition, the Potency entry in [13], in experiment [3] and in experiment [16] was “inactive” throughout.

Take `CC[C@H](C)C(=O)O[C@H]1C[C@@H](C)C=C2C=C[C@H](C)[C@H](CC[C@@H]3C[C@@H](O)CC(=O)O3)[C@H]21`: the Potency in experiment [1] is 2.66 µM (active) and 13.2 µM (active) and 3.17 µM (active); in [17], 11.8 µM (active); in experiment [13], 21.1 µM (active); in experiment [4], 23.7 µM (active) and inactive; in experiment [6] it was 9.44 µM (active) and 20.9 µM (active). For the same molecule, the max response in experiment [12] was -16.3% (inactive). Further, the Potency entry in [3], in experiment [14], in [7], in experiment [8], in experiment [9] and in experiment [10] was “inactive” throughout.

Source of the values: PubChem BioAssay (NCATS).
